# According to the supplement of paper PMC7411640:
# Counter-ions that a name gives are not always drawn.
# System: MDA-MB-468
# Assay: phospho-S6 immunofluorescence (DAPI-normalised), per-plate z-score; higher = higher phospho-S6 signal (less pathway suppression)
# Conditions: co-treatment: GDC0941 450 nM; 24 h
# Method: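 GPCR-targeted compound library (MedChemExpress HY-L006) tested on MDA-MB-468 PTEN-null TNBC cells in 384-well plates at 0.1, 1 or 10 uM, combined with vehicle, GDC0941 450 nM or lapatinib 1 uM, for 24 h. Phospho-S6 (S240/244) immunofluorescence normalised to DAPI and expressed as a per-plate z-score; values are the mean of biological triplicates.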
row,SMILES,phospho-S6 immunofluorescence (z-score)
1,CN1CCN(C2=Nc3ccccc3Oc3ccc(Cl)cc32)CC1 [Loxapine] (compound 10 µM),0.6
2,Cc1[nH]cnc1CN1CCc2c(c3ccccc3n2C)C1=O [Alosetron (Hydrochloride)] (compound 10 µM),0.22
3,OC[C@H]1O[C@@H](n2cnc3c(N[C@@H]4CCc5ccccc54)ncnc32)[C@H](O)[C@@H]1O (compound 10 µM),1.19
4,CC[C@H](NC(=O)c1c(O)c(-c2ccccc2)nc2ccccc12)c1ccccc1 [Talnetant] (compound 10 µM),0.6
5,C[C@@H](O[C@H]1OCCN(Cc2n[nH]c(=O)[nH]2)[C@H]1c1ccc(F)cc1)c1cc(C(F)(F)F)cc(C(F)(F)F)c1 [Aprepitant] (compound 10 µM),-1.22
6,CCc1c(C(=O)NCCc2ccc(N3CCCCC3)cc2)[nH]c2ccc(Cl)cc12 (compound 10 µM),-1.02
7,CC1(C)C(=O)N(CCN2CCC(C(=O)c3ccc(F)cc3)CC2)c2ccccc21 (compound 10 µM),-0.29
8,COc1cc(C(=O)NCc2ccc(OCCN(C)C)cc2)cc(OC)c1OC [Trimethobenzamide hydrochloride] (compound 10 µM),0.29
9,CC(=O)OCC(=O)NCCCOc1cccc(CN2CCCCC2)c1 [Roxatidine (Acetate Hydrochloride)] (compound 10 µM),0.24
10,COc1ccc(-c2oc3c(CC=C(C)C)c(O)cc(O)c3c(=O)c2O[C@@H]2O[C@@H](C)[C@H](O)[C@@H](O)[C@H]2O)cc1 [Baohuoside I] (compound 10 µM),-5.72
11,Cc1ccc(/C(=C\CN2CCCC2)c2cccc(/C=C/C(=O)O)n2)cc1 [Acrivastine] (compound 10 µM),0.27
12,CCCCC[C@H](O)/C=C/[C@@H]1[C@@H](C/C=C\CCCC(=O)O)[C@@H](O)C[C@H]1O [Dinoprost (tromethamine salt)] (compound 10 µM),-0.07
13,NCCc1ccc(O)c(O)c1 [Dopamine (hydrochloride)] (compound 10 µM),0.84
14,C[C@]12CCC(=O)C=C1CC[C@@H]1[C@@H]2CC[C@@]2(C)[C@H]1CC[C@]2(O)C(=O)CO [Cortodoxone] (compound 10 µM),-0.95
15,COc1cc2nc(C3CC3)nc(N3CCN(c4ccccc4OC)CC3)c2cc1OC (compound 10 µM),-1.77
16,CCNC(=O)[C@H]1O[C@@H](n2cnc3c(N)nc(NCCc4ccc(CCC(=O)O)cc4)nc32)[C@H](O)[C@@H]1O (compound 10 µM),0.05
17,O=C(O)CCc1ccc(NCc2cccc(Oc3ccccc3)c2)cc1 (compound 10 µM),-0.04
18,CN(C)CCCN1c2ccccc2Sc2ccccc21 [Promazine (hydrochloride)] (compound 10 µM),-0.07
19,CN(C)CCC(c1ccc(Cl)cc1)c1ccccn1 (stereo not drawn) [Chlorpheniramine (maleate)] (compound 10 µM),-5.85
20,O=C(O[C@@H]1C[C@@H]2C[C@H]3C[C@H](C1)N2CC3=O)c1c[nH]c2ccccc12 [Dolasetron] (compound 10 µM),-0.34
21,OCc1ccc(-c2nn(Cc3ccccc3)c3ccccc23)o1 [Lificiguat] (compound 10 µM),3.23
22,CC(C)N(CCCCOCC(=O)O)c1cnc(-c2ccccc2)c(-c2ccccc2)n1 (compound 10 µM),1.34
23,Cc1ccc(Sc2ccccc2N2CCNCC2)c(C)c1 [Vortioxetine] (compound 10 µM),-5.05
24,C[C@H](Cc1cc2c(c(C(N)=O)c1)N(CCCO)CC2)NCCOc1ccccc1OCC(F)(F)F [Silodosin] (compound 10 µM),-0.57
25,COCCCN1CCC(NC(=O)c2cc(Cl)c(N)c3c2OCC3)CC1 [Prucalopride (succinate)] (compound 10 µM),-1.08
26,C=CCc1ccccc1OCC(O)CNC(C)C (stereo not drawn) [Alprenolol (hydrochloride)] (compound 10 µM),0.45
27,O=C(CCCN1CC=C(n2c(=O)[nH]c3ccccc32)CC1)c1ccc(F)cc1 [Droperidol] (compound 10 µM),-0.18
28,N=C(N)NCCC[C@@H](NC(=O)[C@@H]1CCCN1C(=O)[C@@H]1CSSCCC(=O)N[C@@H](Cc2ccc(O)cc2)C(=O)N[C@@H](Cc2ccccc2)C(=O)N[C@@H](CCC(N)=O)C(=O)N[C@@H](CC(N)=O)C(=O)N1)C(=O)NCC(N)=O [Desmopressin (Acetate)] (compound 10 µM),0.16
